The source of these data is PubChem BioAssay AID1220 (Sanford-Burnham Center for Chemical Genomics, 2008).

The structures appear in SMILES notation. Hit rate of the full screen: of about 190,000 compounds, about 1,300 (0.68%) were called active. The sample as a whole holds a higher share of actives than the screen did. Values without a mark were called inactive. Rule as the data show it: active = inhibition above about 50%; inactive = the rest.

The target in this assay is Mannose-6-phosphate isomerase (Homo sapiens) (UniProt P34949). The experiment in a line: human PMI inhibitors, high substrate, primary screen, biochemical, fluorescence intensity, high mannose 6-phosphate (AID 1220). Conditions: recombinant PMI enzyme, coupled fluorescence intensity; at 20 µM; active compounds read high.
Chain of Mannose-6-phosphate isomerase (Homo sapiens) (P34949 whole entry, looked up): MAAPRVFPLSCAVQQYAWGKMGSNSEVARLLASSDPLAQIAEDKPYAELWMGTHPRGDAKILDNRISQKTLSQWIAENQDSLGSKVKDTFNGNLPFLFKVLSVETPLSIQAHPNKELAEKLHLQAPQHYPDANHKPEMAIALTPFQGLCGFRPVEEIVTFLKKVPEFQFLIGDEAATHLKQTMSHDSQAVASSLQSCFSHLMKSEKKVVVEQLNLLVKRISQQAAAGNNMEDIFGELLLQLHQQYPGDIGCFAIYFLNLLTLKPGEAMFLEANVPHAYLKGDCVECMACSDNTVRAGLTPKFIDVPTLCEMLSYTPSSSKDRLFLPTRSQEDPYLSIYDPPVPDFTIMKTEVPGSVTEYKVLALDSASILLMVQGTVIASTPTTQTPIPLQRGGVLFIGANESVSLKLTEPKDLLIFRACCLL
For orientation: inhibition means the change of the read-out against control, counted positive when it falls. Consider `CC(=C1C2C=CC1C1C(=O)NC(=O)C21)c1ccccc1` (stereo unspecified), for which the inhibition was 3.8%.

Regarding `O=c1ccnc(NCCc2ccccc2)[nH]1`, the inhibition is -1.8%.

For `O=C1COc2ccc3ccccc3c2CN1`, the inhibition is -0.8%.

For the compound `CC(C)(C)CNc1cc(N2CCCC2)ccc1[N+](=O)[O-]`, the inhibition was 11.3%.

Turning to `O=[N+]([O-])c1ncccc1Oc1nc(-c2cccnc2)nc2ccccc12`, the inhibition was 65.8% (active).

Turning to `CCCc1cc(=O)[nH]c(SCC(=O)N(C)Cc2ccccc2)n1`, the inhibition is 10.9%.

For `COCC(=O)N/N=C/c1c(C)[nH]n(-c2ccccc2)c1=O`, the inhibition is -4.5%.

As for `COc1cc(NC(=O)CSc2nc(C)c(C)c(C)n2)c(C)cc1[N+](=O)[O-]`, the inhibition was -6.6%.

Turning to `O=c1oc(-c2ccccc2NS(=O)(=O)c2ccccc2)nc2ccccc12`, the inhibition was -2.5%.

On to `Cc1noc(C)c1S(=O)(=O)N1CCCC(C(=O)Nc2ccc(Cl)cn2)C1` (stereo unspecified), for which the inhibition was -3%.

Turning to `COc1cc(N=c2ssnc2Cl)cc(OC)c1OC`, the inhibition is 47.1%.

For the compound `CCC(=O)Nc1c(C#N)c2nc3ccccc3nc2n1C1CCCCC1`, the inhibition is 17.4%.

Consider `CC(=O)c1cc2c(cc1N/C(=N/S(=O)(=O)c1ccc(C)cc1)c1ccc(Cl)cc1)OCO2`, for which the inhibition is 7.7%.

In the case of `CCOc1cc(N2CCOCC2)c(OCC)cc1NC(=O)CSc1nccc(C)n1`, the inhibition is 19.5%.

Take `CC(C)C(=O)Nc1ccc(C(=O)N2CCCCCC2)cc1`: the inhibition was -8.1%.

As to `Cc1ccc(OCC(=O)N/N=C\c2cn(C)c3ccccc23)c([N+](=O)[O-])c1`, the inhibition is 14%.

For the compound `COc1ccc(C(=O)CCNc2ccc3c(c2)OCCO3)cc1`, the inhibition is 58% (active).

As for `OCc1ccccc1N=c1ssnc1Cl`, the inhibition is 43.7%.

As for `CCOC(=O)c1sc(NC(=S)NC(=O)c2ccccc2Cl)c(C(=O)OCC)c1C`, the inhibition was 5.4%.

Consider `O=C(/C=C/c1cccs1)NC1CC1`, for which the inhibition was -8.9%.

With `Cc1ccccc1-n1c(=O)cc(N2CCC3(CC2)OCCO3)[nH]c1=O`, the inhibition was 7%.

For the compound `CCOC(=O)C1=C(CSc2nc(CC)c(C)cc2C#N)OC(N)=C(C#N)C1c1ccc(OC)cc1` (stereo unspecified), the inhibition was 52.3% (active).

Consider `CC(=O)OCCNc1cc(Sc2nc3ccccc3[nH]2)c2nonc2c1[N+](=O)[O-]`, for which the inhibition is 26.1%.

On to `COc1ccccc1C(=O)Nc1nc(N)n(-c2ccccc2)n1`, for which the inhibition is -3.7%.

Turning to `CN(C)c1ccc(/C=C/C=N/Nc2nc(N3CCOCC3)nc(N3CCOCC3)n2)cc1`, the inhibition is 8.9%.

For `CCC(C)(C(=O)NC1CCCCC1)N(Cc1cccs1)C(=O)c1ccccn1` (stereo unspecified), the inhibition was -2%.

For `CCCCOc1ccc(CN2CCCCC2)cc1`, the inhibition was 14.9%.

Regarding `CCOC(=O)N1CCN(C(=O)Nc2ccc3nccnc3c2)CC1`, the inhibition is 55.1% (active).

On to `CC(=O)NCC(=O)N(C)C(C(=O)Nc1ccc2c(c1)OCCO2)c1ccc(C)cc1` (stereo unspecified), for which the inhibition was 5.2%.

On to `Cc1ccc(/C=C/C2=NN(C)C(=O)CC2)cc1`, for which the inhibition was -3.3%.

Consider `O=C(Nc1cc(N2CCOCC2)ncn1)NC1(C(F)(F)F)Oc2ccccc2O1`, for which the inhibition was 7.9%.

As to `Nc1nn2c(-c3ccccc3)cc(=O)[nH]c2c1N=Nc1ccc(Br)cc1`, the inhibition was 12.3%.

Regarding `CC(=O)N1C(c2ccccc2)CC(=O)OC1c1ccc2c(c1)OCO2` (stereo unspecified), the inhibition is 9.9%.

Take `O=C(Oc1c(CN2CCOCC2)cc(Cl)c2cccnc12)c1ccc(F)cc1`: the inhibition was 40.1%.

Turning to `Cc1nn(-c2ccccc2)c(Cl)c1C1C(C#N)=C(N)Oc2c1c(C)nn2-c1ccccc1` (stereo unspecified), the inhibition was 9%.

Turning to `O=C(CNc1ccccc1)NNC1=NCCC1`, the inhibition is 14.8%.

In the case of `O=C(Nc1cccc2ncccc12)c1ccc(-c2ccc(Br)cc2)o1`, the inhibition is 40.4%.

In the case of `Cc1ccnc(N=Cc2c(O)ccc3oc4c(c23)CCCC4)c1`, the inhibition is 51.1% (active).

As to `CCOc1cc(N2CCOCC2)c(OCC)cc1NC(=O)Cc1ccccc1OC`, the inhibition was 51.7% (active).

As to `COc1ccc(-n2c(N)c(C(=O)NCC3CCCO3)c3nc4ccccc4nc32)c(OC)c1` (stereo unspecified), the inhibition is 45%.

As for `O=C(NCCN1CCOCC1)c1ccc2ccccc2c1`, the inhibition is -3.6%.

For `Cc1cccc(NC(=O)NCC(F)(F)F)n1`, the inhibition is -6.3%.

On to `CC1=CC(C)(C)Nc2ccc(OC(=O)CN3C(=O)CCC3=O)cc21`, for which the inhibition is 12.7%.

Take `CCS(=O)(=O)c1c(S(=O)(=O)CC)c2ccccn2c1C(N)=O`: the inhibition was -1%.

On to `Cc1cc(C)c(S(=O)(=O)/N=C2/C=C(SCC(=O)O)C(=O)c3ccccc32)cc1C`, for which the inhibition is -32.3%.

With `CNC(=O)/C(C#N)=C/c1ccc(-c2ccc(OC)cc2[N+](=O)[O-])o1`, the inhibition is 29.2%.

Take `CCC(=C(c1ccc(OC)cc1)c1ccc(OC)cc1)c1cn(CC(O)CN2CCN(C)CC2)c2ccccc12` (stereo unspecified): the inhibition is -5.7%.

As for `COc1cc(OC)c(C2CC(=O)N3CN(c4ccccc4C)CSC3=C2C#N)cc1OC` (stereo unspecified), the inhibition is -1.4%.

On to `CC1Cc2nc(SCC(=O)N3CCCC3)n(C)c(=O)c2S1` (stereo unspecified), for which the inhibition is 9.6%.

Take `COC(=O)Cc1c(C)c2ccc(OCC(=O)N(C)C)cc2oc1=O`: the inhibition is -8.1%.

As for `CCNC1=C(Cl)C(=O)c2ccccc2C1=O`, the inhibition is 15.6%.

Regarding `c1ccc(N2CCN(c3nc4ccccc4n4cnnc34)CC2)cc1`, the inhibition was 10%.

As to `CCN(CC)CCNC(=O)C(C(=O)c1ccccc1)n1ccccc1=O` (stereo unspecified), the inhibition was 1.8%.

With `Nc1ccc2nn(-c3ccccc3)nc2c1`, the inhibition was 57.9% (active).

As for `O=C(CO/N=C/c1ccc(OC(F)F)cc1)NC1CCCC1`, the inhibition was 0.6%.

For the compound `Cc1nnc(SCc2nnc(-c3cccs3)o2)n1Cc1ccccc1`, the inhibition was -7.3%.

Turning to `COc1cc(/C=C2\CCc3ccccc3C2=O)cc(OC)c1OC`, the inhibition is 23.9%.

On to `COc1ccccc1NC(=O)/C(C#N)=C/c1cc([N+](=O)[O-])ccc1N1CCCC1`, for which the inhibition is -6.4%.

With `CCOc1cc(-c2conc2N)cc(OCC)c1OCC`, the inhibition is 4.6%.

For the compound `FC(F)(F)c1cnc(Oc2cccc3ccccc23)c(Cl)c1`, the inhibition is 10.7%.

Take `Cc1cc(NC(=O)NC2(C(F)(F)F)Oc3ccc(Cl)cc3O2)no1` (stereo unspecified): the inhibition is 12.7%.

As to `Cn1c(=O)[nH]c(=O)c2[nH]c(N(Cc3ccccc3)Cc3ccccc3)nc21`, the inhibition was 10.1%.

As for `CCCc1[nH]n(-c2nc3ccccc3s2)c(=O)c1C=NCC1CCCO1` (stereo unspecified), the inhibition was 51% (active).

Regarding `Cc1nn(CCc2nn[nH]n2)c2nc(-c3ccc(Br)cc3)cc(C(F)(F)F)c12`, the inhibition was 4.9%.

In the case of `Oc1ccc(Cn2ccnc2)c2cccnc12`, the inhibition was 7.4%.

With `CCCCOc1ccc(C(=S)N2CCC(C(N)=O)CC2)cc1`, the inhibition was 9.1%.

For `CCN1C2=C(C(=O)CCC2)C(c2ccc(O)cc2)C2=C1CCCC2=O`, the inhibition was -9.2%.

As for `C/C=C(\C)CN1CCc2cc(OC)c(OC)cc2C1`, the inhibition is -34.9%.

Take `CCOC(=O)Cc1csc(SCC(=O)NC(C)C23CC4CC(CC(C4)C2)C3)n1` (stereo unspecified): the inhibition is 51% (active).

`CC1CCCCN1C(=O)C12CCC(C)(C(=O)C1)C2(C)C` (stereo unspecified): the inhibition is 48.1%.

In the case of `COc1cccc(NC(=O)c2ccc(NCCCN3CC(C)CC(C)C3)c([N+](=O)[O-])c2)c1` (stereo unspecified), the inhibition is -12.8%.

On to `Cc1ccnc(NS(=O)(=O)c2ccc(NC(=O)C3COc4ccccc4O3)cc2)n1` (stereo unspecified), for which the inhibition was -9.4%.

`CCN(CC)C(=O)CSc1nc2ccccc2c(=O)n1OC`: the inhibition was 4.5%.

For the compound `CC(C)c1cc(Nc2cccc(O)c2)cc(C(C)C)c1O`, the inhibition is 53.6% (active).

For `NS(=O)(=O)c1ccc(C(=O)O)cc1`, the inhibition is -8%.

As for `CCCCn1c(NC(=O)c2ccccc2)c(C#N)c2nc3ccccc3nc21`, the inhibition is 54.7% (active).

As to `CCN(CC)Cc1cc(C(C)=O)ccc1O`, the inhibition is -8.6%.

For the compound `Cc1ccc(C(=O)NC(=S)Nc2cccc(NC(=O)c3ccccc3)c2)cc1[N+](=O)[O-]`, the inhibition is 0.9%.

With `C=CCSc1nnc(NC(=O)CSc2nc3ccccc3[nH]2)s1`, the inhibition was 4.3%.

Consider `CN1C(=O)NC(c2ccccc2)C2=C1CN(c1ccc3ccccc3c1)C2=O` (stereo unspecified), for which the inhibition is 9.4%.

On to `COc1ccc(Cn2c(SCc3ccc(C)cc3)nc3cc(OC)c(OC)cc3c2=N)cc1Cl`, for which the inhibition is 1.9%.

Take `CC(=O)c1cn(CC(=O)Nc2ccc(C)cc2C)c2ccccc12`: the inhibition is -0.4%.

For the compound `CCOC(=O)Cc1csc(NC(=O)c2cc(=O)c3ccccc3o2)n1`, the inhibition was -6.1%.

Turning to `CCOC(=O)Cc1csc(NC(=O)NC2(C(F)(F)F)Oc3ccc(Cl)cc3O2)n1` (stereo unspecified), the inhibition was 47.9%.

For `CC(CCn1cccn1)NC(=O)c1cc(COc2ccc(F)cc2F)on1` (stereo unspecified), the inhibition is 7.7%.

Consider `Nc1ccc2nc(N3CCOCC3)sc2c1`, for which the inhibition was 59.7% (active).

For the compound `COc1ccc(S(=O)(=O)CCC(=O)N2c3ccccc3CC2C)cc1` (stereo unspecified), the inhibition is 2%.

As for `Oc1ccc(C=NC2CCCCC2)c(O)c1`, the inhibition is 29%.

Turning to `Oc1ccc2ccccc2c1CNn1cnnc1`, the inhibition is 3.1%.

As to `COC(=O)C1C(c2ccc(N(C)C)cc2)C(C(=O)OC)S(=O)(=O)CS1(=O)=O` (stereo unspecified), the inhibition was 15%.

Turning to `O=[N+]([O-])c1c(NCCO)cc(N2CCN(Cc3ccc4c(c3)OCO4)CC2)c2nonc12`, the inhibition is 49.1%.

For the compound `O=C(COC(=O)/C=C/c1cccc([N+](=O)[O-])c1)NCCCN1CCCC1=O`, the inhibition is -2.9%.

On to `CCOc1ccc(C(C)NC(=S)NC2CCCCC2)cc1OCC` (stereo unspecified), for which the inhibition was 6%.

As for `O=C(CSc1nnc(SCc2cccc3ccccc23)s1)Nc1ccc(C(=O)O)cc1`, the inhibition is 10.4%.

With `CCOc1cc(N2CCOCC2)c(OCC)cc1NC(=O)COc1ccccc1[N+](=O)[O-]`, the inhibition is 23.9%.

For the compound `CO[C@H]1C=CO[C@@]2(C)Oc3c(C)c(O)c4c(O)c(c(C=NN5CCN(C)CC5)c(O)c4c3C2=O)NC(=O)C(C)=CC=C[C@H](C)[C@H](O)[C@@H](C)[C@@H](O)[C@@H](C)[C@H](OC(C)=O)[C@@H]1C`, the inhibition is 42.7%.
